Assay results: PubChem BioAssay AID430 (Sanford-Burnham Center for Chemical Genomics, 2006)
Hit rate of the full screen: of about 63,000 compounds, about 1,100 (1.7%) were called active. The sample holds actives, similar compounds and a random draw of the others, so the mix is not that of the screen. Rule as the data show it: active = cytotoxicity above about 50%; inactive = the rest. Potency and affinity values are given separately.

Experiment: cytotoxicity in HPDE-C7 cells, cell-based, fluorescence, HTS (AID 430);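 also: cells exposed to compound for 48 hours before viability readout; 0% = vehicle and 100% = reference cytotoxic drug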
Settings: HPDE-C7 pancreatic duct cells viability, at 10 µM, active compounds read high

Question: For COCCN1Cc2cccc(C(=O)NCc3ccc4c(c3)OCO4)c2C1=O, which cytotoxicity is on record?
Answer: The cytotoxicity was -2.7% (inactive).

Question: With COc1ccccc1C(=O)N1CCN(C(=O)COc2cccc(C)c2)CC1 as the compound, how does the cytotoxicity read?
Answer: Its cytotoxicity is -7.6% (inactive).

Question: Which cytotoxicity does the source give for COc1cc(-c2nnc(-c3cccs3)o2)cc(OC)c1OC here?
Answer: The cytotoxicity was -21.3% (inactive).

Question: Which cytotoxicity does the source give for CCCN(C#N)c1nc(NCC)nc(NC(C)C)n1 here?
Answer: The cytotoxicity was -11.1% (inactive).

Question: For CCN(CC)S(=O)(=O)c1ccc(Cl)c(C(=O)Nc2nncs2)c1, which cytotoxicity is on record?
Answer: The cytotoxicity was 2.1% (inactive).

Question: For NC(=O)c1cc(-c2ccccc2)nc(N2CCOCC2)n1, which cytotoxicity is on record?
Answer: Its cytotoxicity is 11.3% (inactive).

Question: With Cc1ccc(C(=O)C2=C(O)C(=O)N(c3ncccn3)C2c2cccc(Cl)c2)o1 (stereo not drawn) as the compound, how does the cytotoxicity read?
Answer: Its cytotoxicity is 22.7% (inactive).

Question: Which cytotoxicity does the source give for COc1ccc(CNC(=O)CSc2nnc(-c3ccc(NC(C)=O)cc3)n2C)cc1 here?
Answer: Its cytotoxicity is -3.1% (inactive).

Question: For Cc1ccc(Cl)cc1NC(=O)CC(O)(C(F)(F)F)C(F)(F)F, which cytotoxicity is on record?
Answer: Its cytotoxicity is 51.2% (active).

Question: Which cytotoxicity does the source give for Cc1cc(Cl)c(S(=O)(=O)NCc2ccncc2)cc1OCC(N)=O here?
Answer: Its cytotoxicity is 5.1% (inactive).

Question: Which cytotoxicity does the source give for Clc1ccccc1CSc1ncccn1 here?
Answer: Its cytotoxicity is -5.2% (inactive).

Question: With Fc1ccc(-c2ccc(-c3nn4c(-c5ccco5)nnc4s3)o2)cc1 as the compound, how does the cytotoxicity read?
Answer: The cytotoxicity was 73.5% (active).

Question: For CC1(C)CC(=O)C2=C(C1)NC(SCC(=O)Nc1ccccc1)=C(C#N)C2c1ccco1 (stereo not drawn), which cytotoxicity is on record?
Answer: The cytotoxicity was -16.1% (inactive).

Question: Which cytotoxicity does the source give for c1ccc(-c2cnc(CSc3ncnc4sccc34)o2)cc1 here?
Answer: The cytotoxicity was -9% (inactive).

Question: Which cytotoxicity does the source give for CCCCCCNC(=O)C(C#N)c1nc2ccccc2nc1N1CCOCC1 (stereo not drawn) here?
Answer: The cytotoxicity was 20.3% (inactive).

Question: Which cytotoxicity does the source give for COc1ccc(NC(=O)c2cc3n(n2)C(C(F)(F)F)CC(c2ccc4c(c2)OCO4)N3)cc1OC (stereo not drawn) here?
Answer: Its cytotoxicity is 63.9% (active).

Question: With CCOc1ccc(NC(=O)c2ccccc2NC(=O)CN2CCN(C(C)=O)CC2)cc1 as the compound, how does the cytotoxicity read?
Answer: Its cytotoxicity is -0.6% (inactive).

Question: For Nc1c(C(=O)NC2CCCC2)c2nc3ccccc3nc2n1N, which cytotoxicity is on record?
Answer: Its cytotoxicity is 11.6% (inactive).

Question: For Cn1c(N)c(C(=O)COC(=O)c2ccc3c(c2)OCCO3)c(=O)n(C)c1=O, which cytotoxicity is on record?
Answer: Its cytotoxicity is -1.5% (inactive).

Question: For O=C(c1cc2nc(-c3ccco3)cc(C(F)(F)F)n2n1)N1CCN(c2ccccc2)CC1, which cytotoxicity is on record?
Answer: Its cytotoxicity is -3% (inactive).

Question: Which cytotoxicity does the source give for O=C1c2ccccc2C(=O)N1CC#CCN1CCN(C2CCCCC2)CC1 here?
Answer: The cytotoxicity was 2.6% (inactive).

Question: For CN(CCc1ccccn1)Cc1ccc(Cl)cc1, which cytotoxicity is on record?
Answer: The cytotoxicity was -13.4% (inactive).

Question: For CCOc1ccc(-c2noc(=O)[nH]2)cc1, which cytotoxicity is on record?
Answer: Its cytotoxicity is 0.9% (inactive).

Question: With COc1ccc(C2CC(=O)C3=C(C2)NC(C)=C(C#N)C3c2ccc(N(C)C)cc2)cc1 (stereo not drawn) as the compound, how does the cytotoxicity read?
Answer: The cytotoxicity was -4.4% (inactive).

Question: With CN(C)CCNc1ncnc2c1cnn2-c1ccc(Cl)cc1 as the compound, how does the cytotoxicity read?
Answer: The cytotoxicity was 19.4% (inactive).

Question: Which cytotoxicity does the source give for COc1ccc(-c2cc3ccccc3n2CC(O)CN2CCOCC2)cc1 (stereo not drawn) here?
Answer: Its cytotoxicity is -1.1% (inactive).

Question: With COc1ccc(NC(=O)CS(=O)CC(=O)Nc2cc(Cl)ccc2OC)cc1 (stereo not drawn) as the compound, how does the cytotoxicity read?
Answer: Its cytotoxicity is -12.2% (inactive).

Question: For CCN1CCN(C(=O)C2CCN(Cc3nc(-c4cccc(Cl)c4)oc3C)CC2)CC1, which cytotoxicity is on record?
Answer: Its cytotoxicity is 9.2% (inactive).

Question: With COc1ccc(NC(C)=O)cc1NC(=O)CSc1nnc(-c2cccnc2)n1C as the compound, how does the cytotoxicity read?
Answer: Its cytotoxicity is -13.3% (inactive).

Question: Which cytotoxicity does the source give for CSc1nc(NCc2ccco2)c2c3c(sc2n1)CN(C)CC3 here?
Answer: Its cytotoxicity is -21.3% (inactive).

Question: Which cytotoxicity does the source give for CCN(CC)S(=O)(=O)c1ccc(F)cc1 here?
Answer: Its cytotoxicity is -8.3% (inactive).

Question: Which cytotoxicity does the source give for COc1ccc(Oc2c(-c3ccc(O)cc3O)n[nH]c2C)cc1 here?
Answer: The cytotoxicity was 26.3% (inactive).

Question: For O=c1oc2ccccc2c2c1ncn2-c1ccccc1, which cytotoxicity is on record?
Answer: Its cytotoxicity is -17.3% (inactive).

Question: With O=C(Cc1ccccc1)N1CCC(C(=O)N2CCN(c3ccc(F)cc3)CC2)CC1 as the compound, how does the cytotoxicity read?
Answer: The cytotoxicity was -6.7% (inactive).

Question: Which cytotoxicity does the source give for O=C(Nc1cc(Cl)ccc1O)c1cc2n(n1)C(C(F)(F)F)CC(c1ccc3c(c1)OCO3)N2 (stereo not drawn) here?
Answer: The cytotoxicity was -8.7% (inactive).

Question: With COc1ccc(N2CCN(c3nc4c(c(=O)[nH]c(=O)n4C)n3CCCc3ccccc3)CC2)cc1 as the compound, how does the cytotoxicity read?
Answer: Its cytotoxicity is -7.6% (inactive).

Question: With O=C(CCCSc1nc2ccccc2s1)NCc1ccco1 as the compound, how does the cytotoxicity read?
Answer: Its cytotoxicity is -2.9% (inactive).

Question: With OCc1cn(-c2ccccc2)nc1-c1ccc2c(c1)OCCO2 as the compound, how does the cytotoxicity read?
Answer: The cytotoxicity was -21.5% (inactive).

Question: Which cytotoxicity does the source give for COc1ccc(-c2nnc(COc3ccc4ccccc4c3)o2)cc1OC here?
Answer: Its cytotoxicity is 4.4% (inactive).

Question: Which cytotoxicity does the source give for O=C(NCc1ccccc1)c1cccc(NC(=O)c2ccco2)c1 here?
Answer: The cytotoxicity was 44.7% (inactive).

Question: For CC(=O)c1sc(-c2c(C)nc3sccn23)nc1C1CCCC1, which cytotoxicity is on record?
Answer: Its cytotoxicity is 4.9% (inactive).

Question: With CC(O)C(=O)NCCOCCOCCNC(=O)C(C)O (stereo not drawn) as the compound, how does the cytotoxicity read?
Answer: The cytotoxicity was -5.5% (inactive).

Question: For Cc1cccc2cc(C#N)c(SCC(=O)N3CC(=O)Nc4ccccc43)nc12, which cytotoxicity is on record?
Answer: Its cytotoxicity is 53.4% (active).

Question: Which cytotoxicity does the source give for O=C(CSc1nnc(-c2ccco2)o1)NC1CC2CCC1C2 (stereo not drawn) here?
Answer: The cytotoxicity was -3.3% (inactive).

Question: For Cc1ccc(O)c(-c2cc(C(=O)Nc3ccc(S(=O)(=O)N4CC(C)OC(C)C4)cc3)[nH]n2)c1 (stereo not drawn), which cytotoxicity is on record?
Answer: Its cytotoxicity is -29.9% (inactive).

Question: Which cytotoxicity does the source give for CC(OC(=O)C1CCN(S(=O)(=O)c2ccccc2)CC1)C(=O)Nc1ncc(Cl)cc1Cl (stereo not drawn) here?
Answer: Its cytotoxicity is -0.7% (inactive).

Question: With COc1ccccc1-c1nnc2n1N=C(c1ccc(O)c(O)c1)CS2 as the compound, how does the cytotoxicity read?
Answer: Its cytotoxicity is 60.1% (active).

Question: Which cytotoxicity does the source give for CCCCCn1c(CN2CCN(Cc3ccccc3)CC2)nc2c1c(=O)[nH]c(=O)n2C here?
Answer: Its cytotoxicity is 0% (inactive).

Question: With C=C(C)CSc1nnc(-c2ccccc2)n1N as the compound, how does the cytotoxicity read?
Answer: The cytotoxicity was -23.4% (inactive).

Question: Which cytotoxicity does the source give for CCNc1nc(NC(C)C)nc(N(C#N)CCOc2ccc(Cl)cc2Cl)n1 here?
Answer: Its cytotoxicity is 94.5% (active).

Question: For CC(C)Cc1nc(N2CCOCC2)c(C#N)c2c1CCC2, which cytotoxicity is on record?
Answer: The cytotoxicity was 74.1% (active).

Question: For O=C(OCc1nc2ccccc2s1)C1CCN(C2=NS(=O)(=O)c3ccccc32)CC1, which cytotoxicity is on record?
Answer: Its cytotoxicity is 1.1% (inactive).

Question: With COc1ccc(C2CC(c3c(O)cc(C)oc3=O)=NCCS2)c(OC)c1 (stereo not drawn) as the compound, how does the cytotoxicity read?
Answer: Its cytotoxicity is 71.1% (active).

Question: With Cc1csc(NC(=O)CSc2ncnc3c2cnn3-c2ccccc2Cl)n1 as the compound, how does the cytotoxicity read?
Answer: The cytotoxicity was 19.7% (inactive).

Question: Which cytotoxicity does the source give for CCc1nnc(NC(=O)c2cnccn2)s1 here?
Answer: Its cytotoxicity is -17.9% (inactive).

Question: With CCSc1nnc(NC(=O)CSc2nccn2-c2cc(C)cc(C)c2)s1 as the compound, how does the cytotoxicity read?
Answer: The cytotoxicity was -2.2% (inactive).

Question: With COc1ccccc1OCC(O)Cn1c(Br)nc2c1c(=O)[nH]c(=O)n2C (stereo not drawn) as the compound, how does the cytotoxicity read?
Answer: The cytotoxicity was 2.9% (inactive).

Question: For COc1cccc(OCc2nc3ccccc3c(=O)n2N)c1, which cytotoxicity is on record?
Answer: The cytotoxicity was -8.2% (inactive).

Question: Which cytotoxicity does the source give for CC(C)c1nc2oc3c(NCC4CCCO4)ncnc3c2c2c1COC(C)(C)C2 (stereo not drawn) here?
Answer: Its cytotoxicity is -14.6% (inactive).

Question: For COc1ccccc1S(=O)(=O)Cc1ccc(C(=O)N2CCN(c3ccccc3)CC2)o1, which cytotoxicity is on record?
Answer: The cytotoxicity was -24.2% (inactive).

Question: With CC(=O)Nc1nc2c(F)cccc2s1 as the compound, how does the cytotoxicity read?
Answer: Its cytotoxicity is 9.8% (inactive).

Question: With O=C(NCc1ccco1)C1CCCCN1S(=O)(=O)c1ccc(F)cc1 (stereo not drawn) as the compound, how does the cytotoxicity read?
Answer: Its cytotoxicity is -4.3% (inactive).

Question: Which cytotoxicity does the source give for COC(=O)c1cc(Cc2ccc(N)c(C(=O)OC)c2)ccc1N here?
Answer: Its cytotoxicity is 1.9% (inactive).
